In the library only some 18% were active in any assay of this set; here they are far more common.
DT40 TDP1 CPT: growth inhibition of DT40 Tdp1-/-;hTDP1 cells with camptothecin (screen for TDP1 inhibitors). chicken DT40 Tdp1-/-;hTDP1 cells + 20 nM CPT, ATP luminescence, 48 h. Potency, µM (highest dose often 46.2 µM), for the others: top-dose activity change, negative = growth inhibition, most hits filed as inhibitors. 420,000 tested, 12% active; note: nearly all actives have a fitted effect of over 55% in size
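Chicken DT40 Tdp1-/- cells complemented with human TDP1, 400 cells/well, exposed to compounds plus 20 nM camptothecin for at least 48 h at 37 C; viability read as ATP content by CellTiter-Glo luminescence.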
PLK1 PBD inh: PLK1 (human) polo-box domain binding inhibition; P53350; Plk1 PBD binding of FITC phosphopeptide, fluorescence polarization; Potency, µM, inactives show max response, negative = inhibition, hits mostly inhibitors; 360,000 tested, 2.8% active; AID 720504; note: series mostly up to about 57 µM; nearly all actives have a fitted effect of over 65% in size
VDR inhibitor: blocks the human vitamin D receptor; Potency, µM, for inactives: max response, negative = inhibition, most hits filed as inhibitors; VDR-SRC2-3 peptide fluorescence polarization, 2 h; P11473; 400,000 tested, 0.93% active
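Compounds are added to VDR with labelled SRC2-3 coactivator peptide and held 2 h at room temperature. Inhibition of the VDR–peptide interaction is then read as a change in fluorescence polarization.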
DT40 TDP1 no CPT: qHTS for Inhibitors of human tyrosyl-DNA phosphodiesterase 1 (TDP1): qHTS in cells in absence of CPT. DT40 Tdp1-/- hTDP1 cells, no CPT, ATP luminescence, 48 h. Potency, µM (highest dose often 46.2 µM), inactives show top-dose activity change, negative = growth inhibition, actives largely listed as inhibitors. 420,000 tested, 15% active. AID 686978, 2013; note: nearly all actives have a fitted effect of over 55% in size
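Camptothecin absent (DMSO only). Human TDP1-complemented DT40 knockout cells, 400 cells/well, 37 °C for minimum 48 hr; ATP measured via CellTiter-Glo, 30 min dark incubation, luminescence.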
GCN5L2 inh: blocks human GCN5L2 histone acetyltransferase; Q92830; GCN5L2 HAT assay, ThioGlo1 CoA-SH fluorescence; Potency, µM (doses to about 58.9 µM), for the others: top-dose activity change, negative = inhibition, hits mostly inhibitors; 390,000 tested, 0.21% active; AID 504327
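qHTS, 1536-well. 20nM enzyme, pH 7.5 HEPES/EDTA/Tween-20 buffer; 15 min compound preinc., RT. Start: 75uM H3(1-25), 70uM AcCoA, 50uM ThioGlo1. Read Ex340/Em540 at t=0 (autofluorescence flag) and t=20 min.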
TDP1 inh: blocks human tyrosyl-DNA phosphodiesterase 1; recombinant TDP1, AlphaScreen DNA substrate cleavage; Potency, µM (top dose mostly 130 µM), without a hit: at the highest dose activity change, negative = inhibition, most hits filed as inhibitors; 350,000 tested, 0.28% active; AID 485290; note: nearly all actives have a fitted effect of over 40% in size
Target sequence (Q9NUW8 whole entry, looked up): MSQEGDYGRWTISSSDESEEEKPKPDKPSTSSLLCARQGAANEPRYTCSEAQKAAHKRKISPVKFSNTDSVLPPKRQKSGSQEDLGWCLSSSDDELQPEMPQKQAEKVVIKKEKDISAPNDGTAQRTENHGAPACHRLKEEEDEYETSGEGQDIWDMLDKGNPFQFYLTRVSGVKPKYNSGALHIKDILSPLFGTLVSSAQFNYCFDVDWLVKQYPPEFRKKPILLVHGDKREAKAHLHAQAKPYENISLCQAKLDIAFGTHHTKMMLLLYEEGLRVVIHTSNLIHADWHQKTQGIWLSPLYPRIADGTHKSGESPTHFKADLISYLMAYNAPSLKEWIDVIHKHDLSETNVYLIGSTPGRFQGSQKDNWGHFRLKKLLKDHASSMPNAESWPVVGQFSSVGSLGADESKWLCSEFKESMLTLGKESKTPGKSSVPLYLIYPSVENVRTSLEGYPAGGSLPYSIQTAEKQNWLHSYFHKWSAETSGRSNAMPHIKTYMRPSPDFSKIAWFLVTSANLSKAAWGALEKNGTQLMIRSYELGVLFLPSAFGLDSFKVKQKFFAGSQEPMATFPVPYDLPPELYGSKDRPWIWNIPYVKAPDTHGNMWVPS
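Recombinant human Tdp1 (E. coli-expressed, 1 nM final) preincubated with compounds 15 min at room temperature, then 5'-biotin/3'-phosphotyrosine-FITC DNA substrate (15 nM final) added for 5 min. AlphaScreen beads (10 ug/ml final) added 10 min; cleavage lowers signal.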
* = called active by the depositor; ? = inconclusive; nt = not tested or not shown; [ ] = remark or other dose. Calls come from the whole dose curve; as a rule, active = well fitted curve in the direction sought with a large enough effect; inconclusive = small, poorly fitted or top-dose-only effect, or another doubt; inactive = no such curve, though single readings can be large; an effect the other way counts as inactive or inconclusive. % is set by controls: 0 for no effect and ±100 for the full control effect; potency is the fitted concentration of half-maximal effect.

SMILES | DT40 TDP1 CPT | PLK1 PBD inh | VDR inhibitor | DT40 TDP1 no CPT | GCN5L2 inh | TDP1 inh
CC1(C(=O)NS(=O)(=O)C2CC2)CCN(C(=O)C2(c3ccc(Cl)cc3)CCCC2)C1 (stereo not given) | -14% | -1% | nt | -19% | nt | nt
CC(C)OC(=O)c1cc2c(OC[C@@H](O)CNC(C)(C)C)cccc2[nH]1 | nt | nt | 0% | nt | -9% | 9%[56.1 µM]
Fc1ccc(Nc2ncnc3sc4c(c23)CCC4)cc1F | -4% | 11% | -2% | -2% | -5% | -3%
CN(C)CCNC(=O)c1cccc2c(-c3ccc(F)c(F)c3)coc12 | ? | -6% | nt | ? | nt | nt
CCN(CC)C(=O)c1sc(NC(=O)c2ccc(C)c([N+](=O)[O-])c2)c(C#N)c1C | ? | -22% | -25% | 21µM* | -22% | 3%
COc1ccc(CCNC(=O)Nc2cc(F)c(F)cc2Cl)cc1OC | 23µM* | -2% | ? | 8.2µM* | -11% | 5%
O=C(CSc1nc2ccccc2s1)Nc1ccc(Cl)c(C(=O)O)c1 | 26% | 8.4µM* | 2% | -1% | ? | 0%
Cc1ccccc1OCC(=O)Nc1ccc(-c2nc3ccccc3o2)cc1 | nt | nt | 7% | nt | 1% | -3%
CCc1nnc(NC(=O)CSc2nc3c(c(=O)n2CC)SC(C)C3)s1 (stereo not given) | 18µM* | -8% | -6% | 12µM* | -8% | 4%
CCOC(=O)c1cccc(NS(=O)(=O)c2ccc(-c3cnc(C4CC4)o3)cc2)c1 | 2.3µM* | nt | 8% | 2.6µM* | -11% | 6%
Cc1onc(-c2c(F)cccc2Cl)c1C(=O)OCC(=O)NC(=O)NCC(C)C | -23% | -13% | -14% | 7.3µM* | -6% | -3%
CC(Oc1ccccc1)C(=O)N1CCC2(CC1)Oc1ccc(F)cc1C(=O)C21CC(c2ccc(Cl)cc2)=NO1 (stereo not given) | -27% | 2% | -12% | -12% | nt | nt
Nc1ccccc1SC(CC(=O)c1ccccc1)c1cccc([N+](=O)[O-])c1 (stereo not given) | 16µM* | ? | nt | 5.2µM* | nt | nt
O=C(CCCCCN1C(=O)c2cccc3cccc(c23)C1=O)NCc1cccnc1 | 2.9µM* | -6% | -7% | ? | -6% | 5%
CCCCC[C@H](C)N1C[C@H](COCc2ccccc2)Oc2cc(N3CCC[C@H]3C(N)=O)ccc2S1(=O)=O | ? | -4% | nt | ? | nt | nt
COc1ccc(OC)c(Nc2ncnc3ccccc23)c1 | -21% | -14% | 2% | -27% | -4% | 9%
O=C(CSc1nnc2ccc3ccccc3n12)N1CCOCC1 | -18% | -1% | -14% | -9% | -2% | 6%
NC1=NC[C@H](Cc2ccccc2)N1CCc1cccc(F)c1 | 13µM* | -1% | -16% | 12µM* | 12% | 4%
Cc1cccc(C(C(=O)NC2CCCC2)N(C(=O)c2csnn2)C2CC2)c1 (stereo not given) | -3% | 0% | 18% | -10% | -1% | -4%
Cc1cc(C)cc(C(=O)NCCc2csc(-c3ccc(C(F)(F)F)cc3)n2)c1 | ? | nt | 7% | 21µM* | -16% | 4%
CC(Nc1ccc2c(c1)OCCO2)C(=O)N1c2ccccc2CC1C (stereo not given) | -15% | -22% | -14% | ? | -6% | 11%
Cc1nn(C)c(C)c1NC(=O)CCl | 38% | -11% | 3% | ? | -5% | 5%
Cc1c(Cl)cccc1NC(=O)N1CCN(C(=O)c2ccco2)CC1 | ? | 17µM* | -25% | -29% | -15% | 0%
Brc1ccc(-n2cc(-c3ccccc3)c3c(NN4CCOCC4)ncnc32)cc1 | 18µM* | -14% | 0% | ? | -2% | 8%
CCCN(CCC)CC(O)Cn1cc(/C=C/C(=O)c2ccc(Br)cc2)c2ccccc21 (stereo not given) | 3.3µM* | nt | 10% | 4.6µM* | 0% | 0%
SMILES | DT40 TDP1 CPT | PLK1 PBD inh | VDR inhibitor | DT40 TDP1 no CPT | GCN5L2 inh | TDP1 inh
Cc1ccn2c(NC(=O)c3ccccc3)c(-c3ccccc3)nc2c1 | 20% | 8% | -7% | 4% | -6% | nt
COc1ccc2nc(C)cc(N/N=C/c3cccc(OC)c3O)c2c1 | ? | 0% | 12% | ? | -10% | nt
COc1ccc2[nH]c3c(c2c1)CCN1C(=O)N([C@@H](C)C(=O)NCc2ccc(C)cc2)C(=O)[C@]31C | -22% | 0% | -18% | ? | 2% | nt
COc1cccc(Nc2nc(NCCO)c3ccccc3n2)c1 | 4.6µM* | 5% | 2% | 21µM* | -1% | 8%
COCCNC(=O)C1(C)CCCN(C(=O)COc2ccccc2)C1 (stereo not given) | 21µM* | 1% | nt | 1.8µM* | nt | nt
COc1ccc(N2CCN(C(CNS(=O)(=O)c3ccc4c(c3)OCCO4)c3ccco3)CC2)cc1 (stereo not given) | 13µM* | -1% | -7% | ? | -19% | 3%
NC(=O)c1nsc(C(=O)N(CCc2ccccc2)C(C(=O)NC2CCCC2)c2ccco2)c1N (stereo not given) | ? | 0% | 8% | ? | -1% | 2%
COCCCNC(=O)c1ccc(-n2c(-c3ccccc3)cc3c2CCCC3)cc1 | ? | nt | 4% | 21µM* | -6% | 1%
COc1ccc(Oc2ncc3nc(CCc4ccccc4)c(=O)n(C[C@H]4CCCO4)c3n2)cc1 | ? | nt | -3% | -12% | -15% | nt
Clc1cccc(CNc2ccn3nc(-c4ccccc4)cc3n2)c1 | 23µM* | -8% | nt | 21µM* | nt | nt
Cc1cccc(C)c1NC(=O)COC(=O)c1cc(=O)c2ccccc2o1 | ? | 21µM* | ? | ? | -4% | -3%
CC1CCCN(c2nc3c(c(=O)n(C)c(=O)n3C)n2Cc2ccccc2)C1 (stereo not given) | ? | -3% | -19% | 23µM* | -3% | 4%
O=C(CCn1c(=O)c2ccccc2n(Cc2cccc(F)c2)c1=O)NCc1ccc2c(c1)OCO2 | -24% | nt | -19% | -27% | 2% | -1%
CCn1nnnc1NCc1ccc(N2CCCC2)cc1 | ? | 3.8µM* | ? | ? | -8% | 4%
O=C(Cc1ccccc1)NNC(=O)c1ccccc1C(=O)O | 1% | -5% | 22% | 3% | -2% | 2%
CCOC(=O)C1=C(C)n2c(s/c(=C/c3cccc([N+](=O)[O-])c3)c2=O)=NC1c1ccc(O)c(OC)c1 (stereo not given) | 16µM* | -6% | ? | 16µM* | -5% | 0%
CN(C(=O)CSc1nnc(-c2ccncc2)n1Cc1ccccc1)C1CCS(=O)(=O)C1 (stereo not given) | nt | nt | nt | nt | 4% | 6%
O=C(CNc1ccccc1F)Nc1cc(S(=O)(=O)N2CCCCC2)ccc1Cl | -30% | -4% | -1% | -27% | -7% | 1%

From PubChem BioAssay
